The target in assay [1] is Albumin (Bos taurus) (UniProt P02769). As to the kind of experiment: bovine serum albumin binders on microarray, profiling panel, artefact control for SMM control protein annotation, biochemical, small-molecule microarray, Alexa647 label, 635/667 nm fluorescence (AID 1118).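 Note: score merges 667 nm emission intensity and signal-to-noise per printed compound spot.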 Conditions: BSA-A647 binding, fluorescence 635 nm, higher = more signal.
Assay [2] in a line: small-molecule microarray binders of probe aXIP, primary screen, biochemical, NeuroSMM set, 635/667 nm fluorescence (AID 1119).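 Note: probe is the protein aXip251-270 applied at 1 µg/mL to compound-printed slides; binding of probe to printed compounds measured as 667 nm fluorescence plus signal to noise.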 The settings on record: higher = more signal, called active from +8 up or from −8 down.
Assay [3] can be described thus: small-molecule binders of probe aNOTCH3, primary screen, biochemical, small-molecule microarray, 635/667 nm fluorescence (AID 1120).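 Note: probe is a biotin-tagged antibody raised against NOTCH3 rather than NOTCH3 protein; score merges spot fluorescence near 667 nm with spot signal to noise.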 The settings on record: higher = more signal.
Assay [4] can be described thus: small-molecule binders of probe aNOTCH2, primary screen, biochemical, small-molecule microarray, 635/667 nm fluorescence (AID 1121).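 Note: score merges feature fluorescence read at 667 nm with its signal to noise.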 The settings on record: higher = more signal.
In assay [5] the target is Carbonic anhydrase 2 (Homo sapiens) (UniProt P00918). Kind of assay: CAII small-molecule binders, profiling panel, biochemical, small-molecule microarray, Alexa647-labelled CAII (AID 1122). The settings on record: CAII-A647 binding fluorescence, higher = more signal.
A short description of assay [6]: COS7 lysate on small-molecule microarray, probe aHis, 635 nm (AID 1123).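 Note: z-score combines 667nm fluorescence intensity with signal-to-noise per printed compound spot.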 The settings on record: COS7 cell lysate, fluorescence, higher = more signal.
Assay [7] can be described thus: compound binding in COS7 lysate, probe aLAP1, primary screen, cell lysate, small-molecule microarray (AID 1124).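 Note: lysate comes from COS7 cells expressing LAP1 and is applied at 0.3 µg/mL; score merges spot fluorescence near 667 nm with signal-to-noise over triplicate slides.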 Conditions: probe aLAP1, fluorescence, higher = more signal.
Assay [8] deals with Sam68 (KHDRBS1). Kind of assay: Sam68 small-molecule binders, primary screen, biochemical, small-molecule microarray, 635 nm fluorescence (AID 1125).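 Note: score merges 667 nm channel intensity with signal to noise over triplicate slides.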 The settings on record: small-molecule microarray binding, higher = more signal.
Assay [9] has as its system Chordin-like protein 2 (CHRDL2). Kind of assay: CHRDL2 small-molecule binders, primary screen, biochemical, small-molecule microarray, 635 nm fluorescence (AID 1126).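 Note: printed compound slides probed with Chrdl2 protein at 4 µg/mL for 1 h at 4 C; score merges 667 nm emission intensity with signal to noise over three replicate slides.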 The settings on record: small-molecule microarray binding, fluorescence 635 nm; higher = more signal.
Assay [10] deals with Concanavalin-A (Canavalia ensiformis) (UniProt P02866). Kind of assay: ConA small-molecule binders, primary screen, artefact control for SMM control protein annotation, biochemical, small-molecule microarray, Alexa647 label, 635 nm (AID 1127).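 Note: z combines 667 nm emission intensity with signal-to-noise across three replicate slides.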 The settings on record: ConA-A647 binding fluorescence, higher = more signal.
Sequence of Concanavalin-A (Canavalia ensiformis) (P02866 whole entry, looked up): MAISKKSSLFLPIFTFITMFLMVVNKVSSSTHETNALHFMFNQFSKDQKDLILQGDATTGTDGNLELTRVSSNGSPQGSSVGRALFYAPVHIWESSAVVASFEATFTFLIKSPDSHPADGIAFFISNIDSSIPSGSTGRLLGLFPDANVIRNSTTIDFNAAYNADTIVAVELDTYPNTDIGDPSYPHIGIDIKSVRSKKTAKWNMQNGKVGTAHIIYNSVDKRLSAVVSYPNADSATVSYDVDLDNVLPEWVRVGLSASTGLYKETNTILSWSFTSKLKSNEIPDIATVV
A short description of assay [11]: anti-His antibody binders, primary screen, artefact control for SMM control protein annotation, biochemical, small-molecule microarray, 635 nm fluorescence (AID 1128).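 Note: score merges feature fluorescence with signal-to-noise for each printed compound spot.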 The settings on record: anti-His Alexa647 antibody binding, higher = more signal.
In assay [12] the test system is Human papillomavirus type 1a E7 protein (residues 1-88). As to the kind of experiment: HPV1a E7 small-molecule binders, primary screen, biochemical, small-molecule microarray, residues 1-88, 635 nm (AID 1129). The settings on record: small-molecule microarray binding, fluorescence 635 nm; higher = more signal.
Assay [13] concerns the target Focal adhesion kinase 1 (Homo sapiens) (UniProt Q05397). As to the kind of experiment: small-molecule microarray binders of FAK, primary screen, biochemical, 635/667 nm fluorescence, BSA, DTT (AID 1130).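 Note: composite of spot emission at 667 nm and signal to noise over triplicate slides.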 The settings on record: PTK2 binding, 635 nm fluorescence, higher = more signal.
For assay [14], the system named is Fibrinogen (Alexa647-labelled). As to the kind of experiment: fibrinogen binders on compound microarrays, profiling panel, artefact control for SMM control-protein annotation, biochemical, small-molecule microarray, 635/667 nm fluorescence (AID 1131).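 Note: z-score merges 667 nm fluorescence with per-spot signal-to-noise over triplicate slides.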 Conditions: fibrinogen-A647 binding fluorescence, higher = more signal.
The target of assay [15] is Follistatin (Homo sapiens) (UniProt P19883). As to the kind of experiment: follistatin binders on small-molecule microarrays, primary screen, biochemical, small-molecule microarray, 635/667 nm fluorescence (AID 1132). The settings on record: FST binding, 635 nm fluorescence, higher = more signal.
Sequence of Follistatin (Homo sapiens) (P19883 whole entry, looked up): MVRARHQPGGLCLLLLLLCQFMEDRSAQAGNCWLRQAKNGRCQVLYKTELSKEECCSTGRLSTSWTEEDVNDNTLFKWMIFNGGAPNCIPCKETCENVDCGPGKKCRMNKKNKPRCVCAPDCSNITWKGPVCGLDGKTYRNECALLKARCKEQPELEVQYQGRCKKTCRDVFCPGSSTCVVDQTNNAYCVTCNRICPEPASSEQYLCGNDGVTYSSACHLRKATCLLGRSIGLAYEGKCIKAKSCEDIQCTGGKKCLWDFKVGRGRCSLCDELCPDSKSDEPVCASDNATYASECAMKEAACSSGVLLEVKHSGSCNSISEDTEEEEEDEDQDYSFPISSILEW
For assay [16], the target named is Fibroblast growth factor 2 (Homo sapiens) (UniProt P09038). Kind of assay: FGF2 binders on small-molecule microarrays, primary screen, biochemical, small-molecule microarray, 635/667 nm fluorescence (AID 1133). Conditions: small-molecule microarray binding, FGF2, fluorescence 635/667; higher = more signal.
Sequence of Fibroblast growth factor 2 (Homo sapiens) (P09038 whole entry, looked up): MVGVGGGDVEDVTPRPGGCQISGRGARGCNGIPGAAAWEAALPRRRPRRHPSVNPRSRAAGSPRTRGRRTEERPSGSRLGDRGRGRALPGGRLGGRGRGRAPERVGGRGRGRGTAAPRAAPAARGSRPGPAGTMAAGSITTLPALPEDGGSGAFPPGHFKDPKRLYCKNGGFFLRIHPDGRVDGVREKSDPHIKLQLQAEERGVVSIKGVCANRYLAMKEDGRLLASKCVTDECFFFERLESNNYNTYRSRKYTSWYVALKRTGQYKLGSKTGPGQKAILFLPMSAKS
The nature of assay [17]: mitochondrial membrane potential change in A549 cells, profiling panel, cell-based, JC-1 fluorescence, basal, 24 h, 100 nL (AID 1138).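 Note: A549 lung adenocarcinoma cells under basal conditions with no added stimulus; test concentration not given here.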 The settings on record: higher = more signal.
Assay [18] has as its system Lefty1. Kind of assay: Lefty1 binders on small-molecule microarrays, primary screen, biochemical, small-molecule microarray, 635/667 nm fluorescence (AID 1139). Conditions: small-molecule microarray binding, fluorescence 635/667; higher = more signal.
In assay [19] the test system is wheat germ agglutinin (Triticum aestivum), Alexa647-labelled. As to the kind of experiment: wheat germ agglutinin binders on compound microarrays, profiling panel, artefact control for SMM control-protein annotation, biochemical, small-molecule microarray, 635/667 nm fluorescence (AID 1140).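 Note: score merges 667 nm feature emission with signal to noise over triplicate slides.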 Conditions: WGA-A647 binding, 635 nm fluorescence, higher = more signal.
Assay [20] has as its target Luciferin 4-monooxygenase (Photinus pyralis) (UniProt P08659). As to the kind of experiment: firefly luciferase enzyme inhibitors, primary screen, biochemical, luminescence, purified enzyme, 2006 set (AID 1141).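 Note: cell-free assay with purified firefly luciferase at 100 ng per well in PBS; test concentration not given here.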 The settings on record: SteadyGlo luminescence, 30 min, higher = more signal, called active from +8 up or from −8 down.

SMILES strings stand for the structures. The source made the active and inactive calls.

Sequence of Luciferin 4-monooxygenase (Photinus pyralis) (P08659 whole entry, looked up): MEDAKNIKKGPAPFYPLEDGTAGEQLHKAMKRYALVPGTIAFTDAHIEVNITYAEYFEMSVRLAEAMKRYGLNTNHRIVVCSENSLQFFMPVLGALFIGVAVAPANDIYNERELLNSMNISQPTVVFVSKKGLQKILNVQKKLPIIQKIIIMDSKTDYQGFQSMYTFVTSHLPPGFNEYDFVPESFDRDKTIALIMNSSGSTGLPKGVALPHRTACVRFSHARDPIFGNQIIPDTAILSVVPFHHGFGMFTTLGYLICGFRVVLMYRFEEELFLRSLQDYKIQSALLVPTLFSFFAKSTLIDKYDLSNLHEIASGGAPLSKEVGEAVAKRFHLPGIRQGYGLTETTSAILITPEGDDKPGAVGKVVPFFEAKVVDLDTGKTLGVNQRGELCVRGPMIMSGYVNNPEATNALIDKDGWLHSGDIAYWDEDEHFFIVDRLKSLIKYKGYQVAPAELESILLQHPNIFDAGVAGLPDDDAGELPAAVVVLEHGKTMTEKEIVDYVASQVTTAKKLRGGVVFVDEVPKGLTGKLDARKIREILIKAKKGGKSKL
Sequence of Albumin (Bos taurus) (P02769 whole entry, looked up): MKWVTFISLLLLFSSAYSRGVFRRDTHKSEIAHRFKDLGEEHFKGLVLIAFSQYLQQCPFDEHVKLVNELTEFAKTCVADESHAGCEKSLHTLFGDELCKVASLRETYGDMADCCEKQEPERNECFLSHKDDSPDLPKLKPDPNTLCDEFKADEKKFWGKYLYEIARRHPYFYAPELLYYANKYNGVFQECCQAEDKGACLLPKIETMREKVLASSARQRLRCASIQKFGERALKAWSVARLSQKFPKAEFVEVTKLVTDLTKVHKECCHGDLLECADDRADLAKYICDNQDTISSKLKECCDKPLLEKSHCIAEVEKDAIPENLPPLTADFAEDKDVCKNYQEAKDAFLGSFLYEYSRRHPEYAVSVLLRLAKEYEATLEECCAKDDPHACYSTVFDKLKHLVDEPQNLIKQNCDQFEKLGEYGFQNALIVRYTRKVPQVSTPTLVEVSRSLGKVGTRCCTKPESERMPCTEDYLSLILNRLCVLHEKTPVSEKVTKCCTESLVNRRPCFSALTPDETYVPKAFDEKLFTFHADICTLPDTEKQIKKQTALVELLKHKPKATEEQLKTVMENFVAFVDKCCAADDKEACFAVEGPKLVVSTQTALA
Sequence of Focal adhesion kinase 1 (Homo sapiens) (Q05397 whole entry, looked up): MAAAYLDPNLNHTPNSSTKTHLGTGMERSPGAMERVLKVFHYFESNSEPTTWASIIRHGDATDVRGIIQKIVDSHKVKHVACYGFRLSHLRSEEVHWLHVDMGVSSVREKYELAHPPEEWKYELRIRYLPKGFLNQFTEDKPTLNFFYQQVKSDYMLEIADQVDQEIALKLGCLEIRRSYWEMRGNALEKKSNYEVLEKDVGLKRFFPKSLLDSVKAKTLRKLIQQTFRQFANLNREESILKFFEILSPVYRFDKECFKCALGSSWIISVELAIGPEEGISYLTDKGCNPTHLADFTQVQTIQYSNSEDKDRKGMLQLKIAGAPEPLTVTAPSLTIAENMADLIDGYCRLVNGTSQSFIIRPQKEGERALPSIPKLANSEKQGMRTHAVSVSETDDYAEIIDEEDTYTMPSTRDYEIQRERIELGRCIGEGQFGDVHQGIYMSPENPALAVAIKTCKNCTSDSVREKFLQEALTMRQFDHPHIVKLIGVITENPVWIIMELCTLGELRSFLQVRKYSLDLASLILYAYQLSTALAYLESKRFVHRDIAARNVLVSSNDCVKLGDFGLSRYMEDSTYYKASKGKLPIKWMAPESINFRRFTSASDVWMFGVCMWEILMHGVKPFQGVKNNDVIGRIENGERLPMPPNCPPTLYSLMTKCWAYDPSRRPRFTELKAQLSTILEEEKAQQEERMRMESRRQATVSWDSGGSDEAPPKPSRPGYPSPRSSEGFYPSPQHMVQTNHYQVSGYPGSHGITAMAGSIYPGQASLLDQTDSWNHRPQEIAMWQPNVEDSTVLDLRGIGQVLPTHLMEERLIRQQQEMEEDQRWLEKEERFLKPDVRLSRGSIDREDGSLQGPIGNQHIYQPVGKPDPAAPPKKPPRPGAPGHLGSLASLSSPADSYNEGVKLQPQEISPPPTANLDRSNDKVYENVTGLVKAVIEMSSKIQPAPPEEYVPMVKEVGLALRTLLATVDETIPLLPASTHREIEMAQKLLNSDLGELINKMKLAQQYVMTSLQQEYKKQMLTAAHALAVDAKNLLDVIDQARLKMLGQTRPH

For `CCCNC(=O)[C@@H]1c2ccccc2C(=O)N(Cc2ccccc2OC)[C@H]1c1ccc(CO)cc1`, the composite z-score in assay [1] was 0.735; in assay [3] it was -0.0573; in assay [4], -0.0966; in assay [5] it was 0.604; in assay [6], 1.83; in assay [7], 0.614. Further, the composite z-score in assay [8] is 1.1; in assay [9], -0.0218; in [10] it was 0.748; in assay [11], 2.08; in [12] it was 1.22; in assay [13] it was 0.609. Moreover, the composite z-score in [14] was 0.937; in assay [15], 0.98; in [16] it was 1.06; in [18], 0.482; in assay [19] it was 0.712. For the same compound, the composite Z-score in assay [2] is -0.228 (inactive). In addition, the z-score in assay [17] was 1.53; in [20], -0.452 (inactive).

In the case of `CC(=O)Nc1cc(Br)ccc1C(=O)NCc1ccccc1`, the composite z-score is 0.744 in [1]; -0.0311 in [3]; -0.123 in assay [4]; 0.23 in [5]; 1.18 in assay [6]; -0.458 in [7]. Besides, the composite z-score in [8] was 0.494; in assay [9] it was -0.141; in assay [10] it was 0.811; in assay [11] it was 0.69; in assay [12], 0.6; in [13], 0.265. The composite z-score in assay [14] was 0.402; in assay [15] it was -0.0708; in [16], -0.327; in [18], -0.285; in [19], 0.674. The composite Z-score in [2] is -0.34 (inactive). The results for the z-score in [17] and in assay [20] were 2.26 and -0.65 (inactive), respectively.

As for `[N-]=[N+]=Nc1ccccc1[C@H]1OC(c2ccc(OCCCO)cc2)=N[C@@]1(CCS(=O)(=O)c1ccccc1)C(=O)NCc1ccccc1`, the composite z-score in [1] is 0.307; in assay [3] it was 0.318; in assay [4], -0.037; in assay [5] it was 0.684; in assay [6], 2.3; in [7] it was 0.403. The composite z-score in [8] is 1.32; in [9], -0.164; in assay [10], 0.94; in assay [11], 1.18; in [12] it was 1.24; in assay [13], 0.341. Also, the composite z-score was determined as 1.04 in assay [14]; 1.34 in assay [15]; 0.694 in [16]; 0.152 in assay [18]; 0.697 in [19]. The composite Z-score in [2] was -0.0549 (inactive). The z-score in [17] was 0.727; in [20], -7.61 (inactive).

For `COC(=O)[C@@]1(Cc2ccc(OC)cc2)[C@H]2c3cc(C(=O)N(C)C)n(Cc4ccc(C(F)(F)F)nc4)c3C[C@H]2CN1C(=O)c1ccccc1`, the composite z-score in [1] worked out at 0.92; in [3] it was 0.17; in assay [4], 0.183; in assay [5], 0.752; in [6], 2.11; in [7], 0.017. The composite z-score in assay [8] is -0.354; in assay [9], 0.181; in [10], -0.0962; in [11], 0.598; in assay [12], 0.846; in [13], 1.2. The composite z-score is 0.843 in [14]; -0.0313 in [15]; -0.49 in [16]; -0.501 in assay [18]; 0.833 in assay [19]. Moreover, the composite Z-score in assay [2] was 3.72 (inactive). The figures for the z-score in assay [17] and in [20] were 0.549 and 0.678 (inactive), respectively.

With `CN(C)CCCC[C@@H]1NC(=O)[C@H]2C[C@@H](C(=O)NCCCCCN)[C@@H](c3cccc(OCCO)c3)N2C1=O`, the composite z-score is 0.878 in [1]; 0.313 in assay [3]; 0.41 in assay [4]; 0.746 in assay [5]; 1.75 in [6]; 1.12 in [7]. The composite z-score in assay [8] is 1.19; in assay [9] it was 0.402; in assay [10] it was 1.12; in [11], 2.91; in [12], 1.12; in assay [13] it was 0.297. For the same compound, the composite z-score in assay [14] turned out to be 1.01; in assay [15], 1.38; in [16], 1.22; in assay [18], 1.66; in assay [19], 1.48. In addition, the composite Z-score in assay [2] was 0.522 (inactive). Besides, the z-score was 0.129 in assay [17] and -0.69 (inactive) in assay [20].

The values are drawn from PubChem BioAssay.
